# Laboratory results from paper PMC7862700, “An all-to-all approach to the identification of sequence-specific readers for epigenetic DNA modifications on cytosine”.
# Tests used:
# Assay in all cases: DAPPL (digital affinity profiling via proximity ligation, sequencing); 10 mM Tris-HCl pH 7.5, 50 mM NaCl, 1 mM DTT, 4% glycerol, room temperature, 30 min; GST-TFs on glutathione beads, 16-mer random dsDNA library, 0.1% formaldehyde crosslink after washing; high values mean tight binding
# Details in all cases: protein: recombinant; tags: N-terminal GST; dsDNA, one strand shown
# [1] = target: T1, ELK1 (Homo sapiens, UniProt P19419 1-428)
# T1 sequence: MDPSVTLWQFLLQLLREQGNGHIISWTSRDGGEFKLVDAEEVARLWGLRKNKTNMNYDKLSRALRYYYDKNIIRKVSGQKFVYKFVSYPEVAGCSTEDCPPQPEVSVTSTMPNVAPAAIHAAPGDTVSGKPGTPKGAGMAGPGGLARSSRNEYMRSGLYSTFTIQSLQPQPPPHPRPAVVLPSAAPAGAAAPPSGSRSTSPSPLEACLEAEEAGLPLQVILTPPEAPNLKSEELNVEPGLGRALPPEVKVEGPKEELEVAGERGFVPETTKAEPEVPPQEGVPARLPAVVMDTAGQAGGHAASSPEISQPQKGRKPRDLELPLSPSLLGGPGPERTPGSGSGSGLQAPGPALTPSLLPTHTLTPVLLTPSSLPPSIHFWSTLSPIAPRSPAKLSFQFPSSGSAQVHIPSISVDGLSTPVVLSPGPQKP
# Outline: (§1)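 Beads coated with glutathione captured GST-fused human transcription factors that had been expressed in yeast, and the factors were then given DNA barcodes and pooled with a tag-only sample. The pools were incubated with 200 nmole of a random double-stranded 16-mer DNA library in Tris/NaCl/DTT/glycerol buffer for 30 min at room temperature, washed, crosslinked with 0.1% formaldehyde and proximity-ligated with BsaI/T4 ligase at 37 °C for 1 h. PCR amplification and Illumina NextSeq500 sequencing came last. Binding signal is each hexamer's read frequency for a factor divided by its frequency for the tag-only sample.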
# [2] = target: T2, GABPA (Homo sapiens, UniProt Q06546 1-454)
# T2 sequence: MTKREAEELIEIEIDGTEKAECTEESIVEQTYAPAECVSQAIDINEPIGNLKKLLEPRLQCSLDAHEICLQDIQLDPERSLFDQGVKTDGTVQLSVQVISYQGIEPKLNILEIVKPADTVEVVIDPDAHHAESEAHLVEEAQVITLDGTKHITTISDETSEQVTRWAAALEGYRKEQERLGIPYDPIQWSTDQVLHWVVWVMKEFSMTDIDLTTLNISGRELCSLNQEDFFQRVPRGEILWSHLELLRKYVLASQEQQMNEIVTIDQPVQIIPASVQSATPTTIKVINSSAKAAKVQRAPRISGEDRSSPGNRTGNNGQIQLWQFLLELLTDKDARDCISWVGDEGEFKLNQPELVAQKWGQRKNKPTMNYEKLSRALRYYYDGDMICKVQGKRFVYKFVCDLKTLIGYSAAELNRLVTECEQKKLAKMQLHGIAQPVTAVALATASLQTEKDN
# Outline: as §1
# [3] = target: T3, ERG (Homo sapiens, UniProt P11308 1-479)
# T3 sequence: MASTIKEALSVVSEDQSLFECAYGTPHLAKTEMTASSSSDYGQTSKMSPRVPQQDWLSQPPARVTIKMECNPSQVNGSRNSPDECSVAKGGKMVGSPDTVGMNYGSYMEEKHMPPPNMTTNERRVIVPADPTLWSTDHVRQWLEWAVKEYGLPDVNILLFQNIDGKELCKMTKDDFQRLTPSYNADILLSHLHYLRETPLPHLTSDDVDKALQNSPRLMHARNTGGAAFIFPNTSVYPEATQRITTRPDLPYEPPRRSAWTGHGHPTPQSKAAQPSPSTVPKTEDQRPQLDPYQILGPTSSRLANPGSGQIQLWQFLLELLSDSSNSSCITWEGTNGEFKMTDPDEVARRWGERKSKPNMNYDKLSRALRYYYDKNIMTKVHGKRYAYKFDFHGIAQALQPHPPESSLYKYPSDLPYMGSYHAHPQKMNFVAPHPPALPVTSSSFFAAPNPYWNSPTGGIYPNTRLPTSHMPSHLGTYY
# Outline: as §1
# [4] = target: ELF1 (Homo sapiens, UniProt P32519 1-619)
# Outline: as §1
# [5] = target: T4, EHF (Homo sapiens, UniProt Q9NZC4 1-300)
# T4 sequence: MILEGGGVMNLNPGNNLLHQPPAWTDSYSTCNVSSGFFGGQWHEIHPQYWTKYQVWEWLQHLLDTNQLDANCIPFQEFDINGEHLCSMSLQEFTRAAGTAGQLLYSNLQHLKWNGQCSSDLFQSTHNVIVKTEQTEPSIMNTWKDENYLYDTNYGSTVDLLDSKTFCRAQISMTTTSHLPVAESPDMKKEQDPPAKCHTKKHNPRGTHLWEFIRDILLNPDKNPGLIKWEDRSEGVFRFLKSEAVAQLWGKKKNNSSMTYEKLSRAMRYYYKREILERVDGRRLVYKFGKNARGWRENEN
# Outline: as §1
# [6] = target: SPIB (Homo sapiens, UniProt Q01892 1-262)
# Outline: as §1
# [7] = target: T5, SPIC (Homo sapiens, UniProt Q8N5J4 1-248)
# T5 sequence: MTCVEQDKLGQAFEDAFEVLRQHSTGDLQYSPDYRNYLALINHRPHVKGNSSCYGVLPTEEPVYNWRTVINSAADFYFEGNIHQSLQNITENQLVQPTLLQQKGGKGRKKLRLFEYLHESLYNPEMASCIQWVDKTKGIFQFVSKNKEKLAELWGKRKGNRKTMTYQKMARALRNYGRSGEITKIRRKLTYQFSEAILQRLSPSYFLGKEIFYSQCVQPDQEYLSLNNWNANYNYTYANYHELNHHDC
# Outline: as §1
# [8] = target: ELF4 (Homo sapiens, UniProt Q99607 1-663)
# Outline: as §1
# [9] = target: T6, ELK4 (Homo sapiens, UniProt P28324-2 1-405)
# T6 sequence: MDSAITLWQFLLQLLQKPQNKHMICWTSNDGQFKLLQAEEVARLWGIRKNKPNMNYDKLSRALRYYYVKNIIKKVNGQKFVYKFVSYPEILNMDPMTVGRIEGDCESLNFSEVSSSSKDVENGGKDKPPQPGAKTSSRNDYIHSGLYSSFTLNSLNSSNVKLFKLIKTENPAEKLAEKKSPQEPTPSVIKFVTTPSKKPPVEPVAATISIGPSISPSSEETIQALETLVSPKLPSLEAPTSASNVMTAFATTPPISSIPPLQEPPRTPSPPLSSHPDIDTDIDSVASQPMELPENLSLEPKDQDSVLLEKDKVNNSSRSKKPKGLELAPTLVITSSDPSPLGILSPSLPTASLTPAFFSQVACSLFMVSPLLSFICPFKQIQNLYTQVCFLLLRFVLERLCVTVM
# Outline: as §1
# [10] = target: ETV1 (Homo sapiens, UniProt P50549 1-477)
# Outline: as §1
# [11] = target: T7, ERF (Homo sapiens, UniProt P50548 1-548)
# T7 sequence: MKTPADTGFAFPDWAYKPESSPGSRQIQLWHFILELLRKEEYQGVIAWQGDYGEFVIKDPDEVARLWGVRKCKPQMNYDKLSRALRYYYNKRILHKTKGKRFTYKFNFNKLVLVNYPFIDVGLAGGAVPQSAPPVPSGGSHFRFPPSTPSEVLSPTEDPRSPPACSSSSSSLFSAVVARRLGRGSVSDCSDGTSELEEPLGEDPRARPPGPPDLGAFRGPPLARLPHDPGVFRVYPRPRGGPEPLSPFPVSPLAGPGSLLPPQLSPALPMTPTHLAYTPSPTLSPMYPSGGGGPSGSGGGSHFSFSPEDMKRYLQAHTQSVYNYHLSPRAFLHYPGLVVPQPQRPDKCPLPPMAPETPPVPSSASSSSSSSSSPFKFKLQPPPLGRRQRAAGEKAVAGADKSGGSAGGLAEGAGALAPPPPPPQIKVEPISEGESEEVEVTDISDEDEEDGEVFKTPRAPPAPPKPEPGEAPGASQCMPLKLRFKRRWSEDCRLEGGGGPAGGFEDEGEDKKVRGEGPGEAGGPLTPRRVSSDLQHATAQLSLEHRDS
# Outline: as §1
# [12] = target: T8, ETV3L (Homo sapiens, UniProt Q6ZN32 1-361)
# T8 sequence: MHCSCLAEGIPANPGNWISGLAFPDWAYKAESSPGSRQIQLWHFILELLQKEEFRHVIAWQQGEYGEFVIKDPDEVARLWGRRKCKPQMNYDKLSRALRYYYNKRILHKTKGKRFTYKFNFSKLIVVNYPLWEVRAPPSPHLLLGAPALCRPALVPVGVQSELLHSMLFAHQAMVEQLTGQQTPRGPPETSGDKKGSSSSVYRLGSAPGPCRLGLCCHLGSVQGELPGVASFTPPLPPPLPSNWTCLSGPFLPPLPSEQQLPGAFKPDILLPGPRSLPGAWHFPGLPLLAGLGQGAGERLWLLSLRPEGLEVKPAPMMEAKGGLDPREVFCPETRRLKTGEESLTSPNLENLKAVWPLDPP
# Outline: as §1
# [13] = target: T9, ETS2 (Homo sapiens, UniProt P15036 1-469)
# T9 sequence: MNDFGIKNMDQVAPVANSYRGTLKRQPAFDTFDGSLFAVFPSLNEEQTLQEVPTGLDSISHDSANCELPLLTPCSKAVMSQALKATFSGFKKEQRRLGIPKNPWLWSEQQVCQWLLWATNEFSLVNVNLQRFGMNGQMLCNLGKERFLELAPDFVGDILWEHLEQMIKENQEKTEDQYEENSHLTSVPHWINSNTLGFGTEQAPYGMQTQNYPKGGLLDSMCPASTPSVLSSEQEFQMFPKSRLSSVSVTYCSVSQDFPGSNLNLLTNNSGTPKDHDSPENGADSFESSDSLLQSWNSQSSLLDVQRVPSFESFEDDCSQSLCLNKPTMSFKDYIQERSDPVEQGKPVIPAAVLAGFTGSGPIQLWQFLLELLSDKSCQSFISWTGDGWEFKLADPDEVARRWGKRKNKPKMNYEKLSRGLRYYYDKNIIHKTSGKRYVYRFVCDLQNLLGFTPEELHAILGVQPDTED
# Outline: as §1
# [14] = target: T10, ETV7 (Homo sapiens, UniProt Q9Y603 1-341)
# T10 sequence: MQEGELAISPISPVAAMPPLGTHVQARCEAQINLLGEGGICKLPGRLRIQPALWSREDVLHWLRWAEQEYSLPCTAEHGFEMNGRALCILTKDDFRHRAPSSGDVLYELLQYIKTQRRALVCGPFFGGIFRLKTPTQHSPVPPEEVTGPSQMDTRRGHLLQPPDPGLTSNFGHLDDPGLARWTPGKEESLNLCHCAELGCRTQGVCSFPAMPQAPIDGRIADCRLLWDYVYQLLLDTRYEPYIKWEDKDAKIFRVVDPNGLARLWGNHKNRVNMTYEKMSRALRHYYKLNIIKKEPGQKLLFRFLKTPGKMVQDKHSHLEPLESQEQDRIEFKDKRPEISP
# Outline: as §1
# [15] = target: ETV6 (Homo sapiens, UniProt P41212 1-452)
# Outline: as §1
# Chain of ELF1 (P32519 whole entry): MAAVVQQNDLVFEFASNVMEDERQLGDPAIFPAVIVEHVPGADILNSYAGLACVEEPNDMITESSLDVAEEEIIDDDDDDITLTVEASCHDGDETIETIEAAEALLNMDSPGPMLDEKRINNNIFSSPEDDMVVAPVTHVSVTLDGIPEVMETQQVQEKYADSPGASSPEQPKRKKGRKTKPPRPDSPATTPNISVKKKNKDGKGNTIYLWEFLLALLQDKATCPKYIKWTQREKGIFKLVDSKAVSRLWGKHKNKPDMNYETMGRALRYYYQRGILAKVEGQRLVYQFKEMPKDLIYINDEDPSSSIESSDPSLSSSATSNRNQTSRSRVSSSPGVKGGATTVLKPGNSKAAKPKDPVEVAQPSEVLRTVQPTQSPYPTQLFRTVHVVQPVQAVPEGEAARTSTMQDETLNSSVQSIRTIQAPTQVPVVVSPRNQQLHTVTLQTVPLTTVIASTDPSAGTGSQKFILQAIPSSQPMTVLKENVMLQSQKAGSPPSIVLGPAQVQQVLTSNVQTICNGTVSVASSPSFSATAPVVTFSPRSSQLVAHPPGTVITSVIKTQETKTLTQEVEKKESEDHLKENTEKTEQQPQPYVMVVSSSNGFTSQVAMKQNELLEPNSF
# Chain of ETV1 (P50549 whole entry): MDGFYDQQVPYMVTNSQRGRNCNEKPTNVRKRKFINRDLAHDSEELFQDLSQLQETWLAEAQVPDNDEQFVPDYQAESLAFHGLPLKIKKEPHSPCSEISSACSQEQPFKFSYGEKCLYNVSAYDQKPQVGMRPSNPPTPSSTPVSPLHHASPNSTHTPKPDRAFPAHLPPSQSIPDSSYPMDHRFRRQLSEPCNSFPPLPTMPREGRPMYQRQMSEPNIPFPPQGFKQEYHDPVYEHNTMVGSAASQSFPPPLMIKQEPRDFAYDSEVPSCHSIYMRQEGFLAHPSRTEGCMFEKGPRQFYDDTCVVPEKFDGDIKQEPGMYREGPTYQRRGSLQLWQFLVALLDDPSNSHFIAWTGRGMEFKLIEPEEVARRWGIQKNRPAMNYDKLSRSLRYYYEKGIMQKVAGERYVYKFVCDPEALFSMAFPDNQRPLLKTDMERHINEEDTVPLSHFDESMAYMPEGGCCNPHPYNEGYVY
# Chain of SPIB (Q01892 whole entry): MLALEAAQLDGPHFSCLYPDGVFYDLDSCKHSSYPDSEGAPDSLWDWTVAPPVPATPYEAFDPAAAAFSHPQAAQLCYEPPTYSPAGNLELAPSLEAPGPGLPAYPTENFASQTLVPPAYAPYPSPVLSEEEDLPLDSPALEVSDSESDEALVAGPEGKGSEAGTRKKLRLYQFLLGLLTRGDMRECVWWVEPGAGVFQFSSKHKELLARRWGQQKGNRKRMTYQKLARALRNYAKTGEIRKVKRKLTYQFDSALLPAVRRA
# Chain of ELF4 (Q99607 whole entry): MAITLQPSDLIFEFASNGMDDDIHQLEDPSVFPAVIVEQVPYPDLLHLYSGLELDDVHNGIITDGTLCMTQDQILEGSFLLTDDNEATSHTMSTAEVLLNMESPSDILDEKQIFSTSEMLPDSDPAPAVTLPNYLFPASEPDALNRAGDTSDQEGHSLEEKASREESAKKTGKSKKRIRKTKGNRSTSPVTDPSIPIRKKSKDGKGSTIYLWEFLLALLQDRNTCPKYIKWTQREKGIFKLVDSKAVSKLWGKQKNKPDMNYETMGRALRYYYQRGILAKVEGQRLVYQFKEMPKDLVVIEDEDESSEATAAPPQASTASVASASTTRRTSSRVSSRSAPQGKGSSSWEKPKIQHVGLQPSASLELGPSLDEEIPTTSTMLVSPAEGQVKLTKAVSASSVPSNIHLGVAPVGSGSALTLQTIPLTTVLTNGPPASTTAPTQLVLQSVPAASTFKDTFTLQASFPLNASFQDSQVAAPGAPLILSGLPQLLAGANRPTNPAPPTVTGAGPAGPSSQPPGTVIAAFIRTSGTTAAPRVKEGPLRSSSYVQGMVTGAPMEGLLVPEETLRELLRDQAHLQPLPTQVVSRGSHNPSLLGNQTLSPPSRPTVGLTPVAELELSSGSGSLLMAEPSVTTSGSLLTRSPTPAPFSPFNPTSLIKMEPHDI
# Chain of ETV6 (P41212 whole entry): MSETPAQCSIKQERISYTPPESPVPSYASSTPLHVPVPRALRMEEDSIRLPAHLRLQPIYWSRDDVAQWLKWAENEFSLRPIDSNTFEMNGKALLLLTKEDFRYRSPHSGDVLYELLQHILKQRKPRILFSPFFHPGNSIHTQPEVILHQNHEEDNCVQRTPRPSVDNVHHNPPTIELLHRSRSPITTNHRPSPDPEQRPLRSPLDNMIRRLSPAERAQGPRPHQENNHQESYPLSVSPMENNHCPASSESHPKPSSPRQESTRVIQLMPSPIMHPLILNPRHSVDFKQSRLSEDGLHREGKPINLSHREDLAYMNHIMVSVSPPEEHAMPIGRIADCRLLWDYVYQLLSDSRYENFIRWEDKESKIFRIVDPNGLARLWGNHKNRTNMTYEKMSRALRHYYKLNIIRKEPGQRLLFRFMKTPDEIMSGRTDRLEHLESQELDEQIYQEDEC
sequence,measurement,setting,value
GTTCGC,binding signal,[1],"1.08 fold enrichment (6-mer frequency, TF over GST control)"
same,binding signal,[2],"1.03 fold enrichment (6-mer frequency, TF over GST control)"
same,binding signal,[3],"1.04 fold enrichment (6-mer frequency, TF over GST control)"
same,binding signal,[4],"1.02 fold enrichment (6-mer frequency, TF over GST control)"
same,binding signal,[5],"1.05 fold enrichment (6-mer frequency, TF over GST control)"
same,binding signal,[6],"1.11 fold enrichment (6-mer frequency, TF over GST control)"
same,binding signal,[7],"1.17 fold enrichment (6-mer frequency, TF over GST control)"
same,binding signal,[8],"1.1 fold enrichment (6-mer frequency, TF over GST control)"
same,binding signal,[9],"1.16 fold enrichment (6-mer frequency, TF over GST control)"
same,binding signal,[10],"1.14 fold enrichment (6-mer frequency, TF over GST control)"
same,binding signal,[11],"1.18 fold enrichment (6-mer frequency, TF over GST control)"
same,binding signal,[12],"1.07 fold enrichment (6-mer frequency, TF over GST control)"
same,binding signal,[13],"1 fold enrichment (6-mer frequency, TF over GST control)"
same,binding signal,[14],"1.02 fold enrichment (6-mer frequency, TF over GST control)"
same,binding signal,[15],"1.07 fold enrichment (6-mer frequency, TF over GST control)"
